# FLuc inh: blocks Photinus pyralis firefly luciferase activity; Potency, µM (titrated, usually from 57.1 µM), without a hit: at the top dose activity change, negative = inhibition, actives largely listed as inhibitors; purified firefly luciferase, luminescence, 8 min; P08659; actives 2.2% (n = 72,000); active = well fitted inhibition curve with a large enough effect; inconclusive = small, poorly fitted or top-dose-only effect; note: nearly all actives have a fitted effect of over 40% in size
# Target sequence (P08659 whole entry, looked up): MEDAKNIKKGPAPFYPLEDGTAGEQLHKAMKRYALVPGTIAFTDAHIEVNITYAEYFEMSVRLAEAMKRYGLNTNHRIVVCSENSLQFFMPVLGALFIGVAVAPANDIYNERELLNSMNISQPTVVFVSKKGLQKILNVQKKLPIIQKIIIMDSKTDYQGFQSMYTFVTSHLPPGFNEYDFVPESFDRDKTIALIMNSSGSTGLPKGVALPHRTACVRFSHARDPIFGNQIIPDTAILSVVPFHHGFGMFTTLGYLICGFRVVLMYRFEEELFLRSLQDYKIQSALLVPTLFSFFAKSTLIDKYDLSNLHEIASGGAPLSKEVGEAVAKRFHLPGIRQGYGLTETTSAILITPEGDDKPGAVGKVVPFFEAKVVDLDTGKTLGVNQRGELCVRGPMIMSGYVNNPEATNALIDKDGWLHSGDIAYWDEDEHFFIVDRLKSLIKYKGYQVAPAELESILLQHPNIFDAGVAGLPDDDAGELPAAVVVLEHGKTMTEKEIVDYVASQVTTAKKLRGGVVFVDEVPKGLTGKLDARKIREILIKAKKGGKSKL
#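 Compounds were tested as concentration series (qHTS) against purified P. pyralis luciferase with luciferin and 10 uM ATP in 50 mM imidazole pH 7.2, 50 mM KCl, 7 mM MgCl2, 0.01% Tween 20, 0.05% BSA. Luminescence was read after 8 min at ambient temperature.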
# Bst PK mod: modulators of Bacillus stearothermophilus pyruvate kinase. purified pyruvate kinase, luminescence ATP production; ribose 5-phosphate activator present at AC10. Potency, µM. actives 1.2% (n = 51,000). AID 361; in the data active = potency below about 11 µM; inconclusive = mostly about 12 µM to 25 µM;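 the screen sought inhibitors and activators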;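 note: scaled between full activation by ribose 5 phosphate and full inhibition by luteolin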
# Active calls of the source: *; i = inactive; ? = inconclusive; nt = not tested or not shown; ! = not active in a repeat; [ ] = remark or other dose. Only some compounds are listed: those with a hit (about 2.5% of all), similar ones and a draw of the others. Unless noted, % is set by controls: 0 for no effect and ±100 for the full control effect; potency is the fitted concentration of half-maximal effect.
SMILES,FLuc inh,Bst PK mod
COc1ccc(CC[N@+]2(C)COc3cc4oc(=O)cc(C)c4cc3C2)cc1OC,-0.2%[11.4 µM],nt
Cc1ccc(C2CCN(C(=O)Nc3ccccc3)C2)cc1 (stereo not given),25.1µM*,nt
O=C1OCCC1Sc1nnc(-c2ccc(Br)cc2)o1 (stereo not given),15.8µM*,nt
COc1cc(C(=O)Nc2cc(-c3nc4cc(C)ccc4o3)ccc2C)cc(OC)c1OC,1µM*,nt
COc1ccc2nc(SCc3nc(N)nc(Nc4ccccc4)n3)[nH]c2c1,12.6µM*,nt
CCOc1ccc2noc3c2c1C(=O)c1ccccc1-3,-2.7%,nt
CC1(c2ccc3noc(-c4ccc(Cl)cc4)c3c2)OCCO1,-1.8%,?
c1cc(CSSCc2ccncc2)ccn1,0.5%[11.4 µM],nt
O=C1OCCC1Sc1nnc(-c2ccco2)o1 (stereo not given),0.2%,>57
CCCNC(=O)OC[C@@H]1O[C@H](CCO/N=C(\C)CCN2CCCc3nc(C)c(C)cc32)C=C[C@@H]1Oc1ccc(OC)cc1,1.3%[11.4 µM],nt
CCC(c1nnc(SCC(=O)Nc2nnc(-c3ccccc3)o2)o1)N(C)C (stereo not given),-4.3%,>57
CC(=O)Nc1cccc(NC(=O)c2cc(C)on2)c1,-3.4%,>57
CCC(=O)Nc1cccc(NC(=O)c2ccc3c(c2)OCCO3)c1,15.8µM*,nt
CC(=O)OC[C@@H]1O[C@@H](O/N=C2/C[C@@H](O)[C@@H](O)[C@@H]3[C@@H]4C(=O)N(Cc5ccccc5)C(=O)[C@H]4CC[C@@H]23)[C@H](OC(C)=O)[C@H](OC(C)=O)[C@@H]1OC(C)=O,1.2%[11.4 µM],nt
O=C(COC(=O)c1ccccn1)Nc1c(Cl)cccc1Cl,-1.1%,i
COc1ncc2nc(-c3cccs3)c(=O)n(C)c2n1,-3.0%[11.4 µM],nt
COc1cc(SC)ccc1C(=O)Nc1ccc2c(c1)OCCO2,1.26µM*,nt
CN1CCN(c2ncc3ncc(=O)n(-c4ccccc4)c3n2)CC1,-1.8%[11.4 µM],nt
COc1ccc(-c2nnc(-c3cccs3)o2)cc1OC,12.6µM*,nt
COc1ccc(N(CC(O)CN2CCCCC2)S(=O)(=O)c2ccc(C)cc2)cc1 (stereo not given),2.7%,>57
CC(=O)[C@]1(O)CC[C@@H]2[C@H]3C[C@@H](C)C4=CC(=O)CC[C@@]4(C)[C@H]3[C@@H](O)C[C@]21C,2.3%[11.4 µM],nt
Cc1occc1-c1nc(-c2ccncc2)no1,-2.9%,nt
O=c1c(-c2nc3ccccc3o2)c2oc3ccccc3n2c2ccccc12,-3.7%,5.41*
Cc1ccc(/C=c2\sc3nc(-c4cccnc4)nn3c2=O)cc1,7.94µM*,nt
COc1ccc(OC)c(-c2cc(C(=O)N3CCN(c4ncccn4)CC3)c3ccccc3n2)c1,-0.1%,>57
SMILES,FLuc inh,Bst PK mod
O=c1cc(-c2ccccc2)oc2cc(O)cc(O)c12,12.6µM*,nt
Nc1nncn1C(=O)c1cccs1,3.0%,2.47*
O=C(NCc1ccc(F)cc1)c1cc2ccccn2n1,-6.6%,nt
CCNc1ncc2nc(-c3ccc(Cl)cc3)c(=O)n(C[C@H]3CCCO3)c2n1,1.2%[11.4 µM],nt
N#C/C(=C(\O)C(=O)O)c1ccc(-c2cccc3ccccc23)cc1,1.4%[11.4 µM],nt
[O-][n+]1c(CN2CCCCC2)nc2cccc3c2c1-c1ccccc1-3,3.2%[11.4 µM],nt
CCCCNc1ncnc2c1cnn2-c1ccc(C)cc1C,-4.9%,nt
O=C(Nc1ccc(F)c(Cl)c1)c1ccc2c(=O)n3c(nc2c1)CCCCC3,?,>57
O=C(Nc1cccc(Cl)c1)Nc1ccc2c(c1)OCO2,15.8µM*,nt
COc1cc(C)cc2c(-c3c(O)cc(O)c4c3C[C@H](C)N[C@@H]4C)cc(-c3cc(-c4c(O)cc(O)c5c4C[C@H](C)N[C@@H]5C)c4cc(C)cc(OC)c4c3O)c(O)c12,1.1%[11.4 µM],nt
O=C(Nc1ccc2c(c1)OCCO2)c1ccc(Br)o1,5.01µM*,?
CCN1C(=O)[C@H]2[C@H]3[C@H](O)[C@H](O)C/C(=N/O[C@@H]4O[C@@H](COC(C)=O)[C@@H](OC(C)=O)[C@@H](OC(C)=O)[C@H]4OC(C)=O)[C@@H]3CC[C@@H]2C1=O,1.3%[11.4 µM],nt
Oc1ccccc1C1Nc2cccc3cccc(c23)N1,-9.8%,3.6*
Cc1nc2nc(-c3ccccc3)cc(=O)n2[nH]1,25.1µM*,nt
Cc1ccc(C(=O)Nc2ccc3c(c2)OCO3)o1,12.6µM*,nt
O=C(COC(=O)c1cccnc1)c1ccc(Cl)cc1,15.8µM*,nt
Cc1onc(-c2c(Cl)cccc2Cl)c1C(=O)Nc1ccc2c(c1)OCO2,-3.9%,nt
O=S(=O)(Nc1ccc2nc(-c3ccc(Br)o3)[nH]c2c1)c1ccccc1,-13.3%,>11.4
O=C(OCc1csc(-c2ccccc2)n1)c1cccs1,12.6µM*,?
O=C(O)c1ccc2[nH]c3c(c2c1)CSCC3,5.1%,>57
Cc1cc(=O)[nH]c(SCC(=O)N2CCC(C(N)=O)CC2)n1,2.0%,>57
O=C(O)[C@H]([C@H]1NCCS1)N1C(=O)c2ccccc2C1=O,0.4%[11.4 µM],nt
COC(=O)c1ccc(-c2nc(-c3ccc(Br)o3)no2)cc1,-6.9%,nt
Cn1c(C[C@@H](O)c2nc3ccccc3n2C)nc2ccccc21,1.9%[11.4 µM],nt
O=C(Nc1ccc(Cl)cn1)c1cc2ccccc2o1,7.94µM*,?
SMILES,FLuc inh,Bst PK mod
c1ccc(OCc2nc3ccccc3[nH]2)cc1,25.1µM*,nt
CN(C)c1ncc2nc(CCc3ccccc3)c(=O)n(-c3ccccc3)c2n1,-0.4%[11.4 µM],nt
O=S(=O)(O)c1cc(N=[N+]([O-])c2cc(S(=O)(=O)O)c3ccccc3c2)cc2ccccc12,-2.5%[11.4 µM],nt
O=c1c(-c2cc(F)cc(F)c2)nc2cnc(N3CCNCC3)nc2n1Cc1ccc(F)cc1,1.5%[11.4 µM],nt
O=C(c1ccc2c3c(cccc13)C(=O)N(O)C2=O)N1CCCCC1,1.3%[25.5 µM],>25.6
NNC(=O)Cc1cccnc1,-1.1%[11.4 µM],nt
Cc1nn2c3c(cnc2c1-c1ccccc1)C(=O)CCC3,1.4%,>57
Cc1ccc2nc(-c3ccccc3)cn2c1,0.251µM*,0.391*
Cc1nc2cc(NC(=O)NCc3ccc4c(c3)OCO4)ccc2o1,-6.5%,>57
C[C@@H](COc1ccc(/C=C\c2ccccc2)cc1)[N+](C)(C)C,-3.8%,nt
COc1ccc(Cl)cc1C(=O)Nc1ccc2c(c1)OCO2,12.6µM*,i
c1cncc(-c2nnc(-c3cccs3)o2)c1,-1.0%,>57
CCOc1ccc(-c2cc(C(=O)N3CCN(C)CC3)c3ccccc3n2)cc1,2µM*,3.06*
O=C(NCc1ccc2c(c1)OCO2)c1ccccn1,0.1%,>57
CCOC(=O)CS(=O)(=O)c1nc(-c2ccccc2)cc(C(F)(F)F)n1,-3.0%,nt
O=C1c2cccc3c(Cl)ccc(c23)C(=O)N1O,0.4%,5.09*
O=C1C2=CC[C@H]3C(=O)N(Cc4ccc5c(c4)OCO5)C(=O)[C@@H]3[C@@H]2[C@H](O)[C@@H]2O[C@H]12,0.3%[11.4 µM],nt
CCOC(=O)c1sc(NC(=O)c2ccc(C)o2)nc1C,12.6µM*,nt
CN1CCN(c2ccc(Cl)cc2NC(=O)c2cccc(S(=O)(=O)N(C)C)c2)CC1,2.9%,>57
O=C(O)C(F)(F)C(F)(F)C(F)(F)C(F)(F)C(=O)O,1.8%[11.4 µM],nt
Cc1nc2cc(NC(=O)N3c4ccccc4CC3C)ccc2n1C (stereo not given),5.01µM*,9.47*
Fc1ccc(-c2nnc(Cc3nnc(-c4ccc(F)cc4)o3)o2)cc1,-4.9%,>57
COC(=O)c1sc2ccccc2c1N,-7.9%,nt
N#CCSc1nc2cc(C(=O)N3CCCC3)ccc2c(=O)n1Cc1ccccc1,-0.5%,>57
Nc1ccc2oc(-c3cccc(Br)c3)nc2c1,7.94µM*,nt
COc1ccc(N(CC(O)Cn2nnc3ccccc32)S(=O)(=O)c2ccc(C)cc2)cc1 (stereo not given),2.1%,5.7*
CCN1/C(=C/C(C)=O)Sc2ccc(OC)cc21,-7.0%,>11.4
N[C@H](Cc1cccc(-c2ccccc2CP(=O)(O)O)c1)C(=O)O,1.4%,nt
O=C(NC1=NCCS1)c1cccs1,-0.2%,>57
